Source: PubChem
BAP1 inh: blocks human BAP1 ubiquitin-AMC hydrolysis | Q92560 | recombinant BAP1, Ub-AMC hydrolysis fluorescence kinetic; hits give low values | calls only at 20 µM | 72,000 compounds, 0.48% hits;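 active means activity remaining at or below 50% of control, provided the compound also passes the data quality filters; inactive means the rest, including low values that fail the filters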;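 further: 100% = DMSO wells rate and 0% = substrate alone blank rate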
FXIa inh mix: blocks human factor XIa in pooled compound mixtures; purified FXIa, fluorogenic substrate; inhibition, % at 5 µM; P03951; 62,000 compounds, 0.19% hits;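 further: each value is inhibition by a whole ten-compound pool holding the compound; 0% = enzyme with no mixture and 100% = wells lacking enzyme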
Cathepsin G inh: blocks human cathepsin G enzyme activity | purified enzyme, AMC-tetrapeptide fluorescence, pooled mixtures | 62,000 compounds, 0.2% hits | P08311 | inhibition, % at 5 µM (by protocol);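 active means inhibition above 20% in each of the two mixture wells holding the compound; inactive means inhibition of 20% or less in either well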;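 further: 0% = enzyme control without mixture and 100% = blank lacking enzyme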
Target sequence (P08311 21-244 limits assumed): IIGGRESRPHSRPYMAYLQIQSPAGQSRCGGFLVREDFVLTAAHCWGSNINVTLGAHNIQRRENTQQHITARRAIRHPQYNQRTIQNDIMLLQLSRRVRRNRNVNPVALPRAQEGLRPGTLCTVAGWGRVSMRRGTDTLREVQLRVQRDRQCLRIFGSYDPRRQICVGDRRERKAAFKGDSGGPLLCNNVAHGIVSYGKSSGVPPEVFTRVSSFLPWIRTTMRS
C1s block: blocks human complement C1s protease activity | P09871 | purified C1s, fluorogenic AMC substrate, pooled mixtures | mean inhibition % of two 10-compound mixtures (hits give high values), % at 5 µM (by protocol) | 62,000 compounds, 0.16% hits | AID 538;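 active means inhibition above 20% in each of the two 10-compound mixture wells holding the compound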;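 further: 0% = enzyme wells lacking compound mixture and 100% = no-enzyme blank wells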
HePTP inhibitor: blocks human HePTP tyrosine phosphatase. P35236. recombinant HePTP phosphatase activity, OD absorbance. inhibition, % at 20 µM. 110,000 compounds, 0.64% hits; in the data active means inhibition above about 50%;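 further: plate controls were vehicle for no effect and reference inhibitor for full effect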
Target sequence (P35236 whole entry, looked up): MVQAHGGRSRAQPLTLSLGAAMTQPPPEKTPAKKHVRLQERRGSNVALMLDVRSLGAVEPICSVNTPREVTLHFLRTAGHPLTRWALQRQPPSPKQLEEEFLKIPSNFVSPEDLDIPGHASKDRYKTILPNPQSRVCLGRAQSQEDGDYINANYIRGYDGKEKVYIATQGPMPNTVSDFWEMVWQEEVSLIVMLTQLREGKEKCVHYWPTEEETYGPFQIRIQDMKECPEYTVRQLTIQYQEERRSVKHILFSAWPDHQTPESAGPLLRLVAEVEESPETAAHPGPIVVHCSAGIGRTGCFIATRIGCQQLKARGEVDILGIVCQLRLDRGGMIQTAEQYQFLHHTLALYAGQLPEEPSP
FXIIa inh mix: blocks human factor XIIa in pooled compound mixtures | P00748 | purified FXIIa, fluorogenic substrate | inhibition, % at 5 µM | 62,000 compounds, 0.2% hits | AID 684;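 further: 0% = enzyme without compound and 100% = no enzyme blank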
* marks the source's active call; other numbers are inactive results; ! = not confirmed by another sample. A selection: hits, their analogues and other compounds. The true share with any hit is near 1.1%. Unless noted, no stated cut-off is given here; in the data, active means inhibition above about 20% (passing the limit was not always enough); inactive means the rest.

`COc1cc(/C=c2/sc3nc4ccccc4n3c2=O)ccc1OCc1nn[nH]n1` gave HePTP inhibitor -6.
For Cc1ccc(-n2cnc3c(sc4nccc(N(C)C)c43)c2=O)cc1 the results were BAP1 inh inactive, FXIa inh mix 3, Cathepsin G inh 4, C1s block -9, HePTP inhibitor 12 and FXIIa inh mix 11.
`Cc1nc(C)c(/C(O)=C/c2nc3ccc([N+](=O)[O-])cc3oc2=O)s1` gave HePTP inhibitor 1.
For CC(C)C1=NN2C(=N)/C(=C/c3ccc(-c4ccc([N+](=O)[O-])cc4)o3)C(=O)N=C2S1 the results were HePTP inhibitor 79*.
Screening NC1=NC(=O)/C(=C\c2ccc(-c3ccc([N+](=O)[O-])cc3)o2)S1 returned HePTP inhibitor 64*.
Screening CCCC1=NN2C(=N)/C(=C/c3ccc(-c4ccc([N+](=O)[O-])cc4Br)o3)C(=O)N=C2S1 returned HePTP inhibitor 76*.
O=C(Nc1cccc(Oc2ccc(C(=O)O)c(C(=O)O)c2)c1)c1ccc(-c2ccccc2)cc1 was read as HePTP inhibitor 102*.
Screening O=C(/C=C/c1ccco1)Nc1cc(Cl)cc(Cl)c1 returned HePTP inhibitor 39.
Screening CC(C)c1cc(Nc2nccs2)cc(C(C)C)c1O returned HePTP inhibitor 84*.
For O=C(CN1C(=O)/C(=C/c2ccccc2)SC1=S)Nc1cccc(Br)c1 the results were HePTP inhibitor 6.
O=C(N/N=C/c1ccccc1O)c1cnccn1 was read as HePTP inhibitor 104*.
For Cc1ccc(NC(=O)O/N=C\c2ccc(F)cc2)cc1 the results were HePTP inhibitor -20.
For CC(C)CN(CC(C)C)S(=O)(=O)N1CCC(C(=O)NCc2ccc(F)cc2)CC1 the results were BAP1 inh inactive, FXIa inh mix 8, Cathepsin G inh 16, C1s block 24*, HePTP inhibitor 3 and FXIIa inh mix 9.
Cc1sc2nc(N)c(C#N)c(-c3ccccc3)c2c1C was read as HePTP inhibitor 4.
Screening CCOC(=O)Cn1cnc2sc3c(c2c1=O)CCC3 returned BAP1 inh inactive, FXIa inh mix 2, Cathepsin G inh -8, C1s block -6, HePTP inhibitor -2 and FXIIa inh mix 57*.
Screening C=CCN=C1CC(C)(C)CC(=O)/C1=C(/O)CCC returned HePTP inhibitor 102*.
`Cc1ccc(/C=N/N=C2/NC(=O)C(CC(=O)Nc3ccccc3C(F)(F)F)S2)o1` (stereo not drawn) gave HePTP inhibitor 6.
CCOc1ccccc1Oc1coc2cc(OC(=O)c3ccco3)ccc2c1=O was read as BAP1 inh inactive, FXIa inh mix 12, Cathepsin G inh -3, C1s block -4, HePTP inhibitor 9 and FXIIa inh mix 3.
`O=C(C(c1ccccc1)c1ccccc1)N1CCN(Cc2ccccc2[N+](=O)[O-])CC1` gave HePTP inhibitor -8.
Screening O=C1c2ccccc2C(=O)c2c1cccc2S(=O)(=O)Nc1ccc(Cl)cc1 returned HePTP inhibitor -2.
`Cc1ccc(-c2ccc(OCC(=O)Nc3cc(Cl)ccc3C)cc2)cc1` gave HePTP inhibitor -8.
Screening CC1(C(=O)Nc2cccc3ccccc23)CCCCC1 returned HePTP inhibitor 9.
For O=C(/C=C/c1ccco1)/C=C/c1ccc(-c2ccc(Cl)c(Cl)c2)o1 the results were HePTP inhibitor 102*.
COC1=CC(CC(=O)c2ccc(OC)cc2)C(C(=O)c2ccccc2Cl)C=C1OC (stereo not drawn) was read as HePTP inhibitor 95*.
CC1=C(C#N)c2nc(N)c(C#N)c(C)c2/C1=C/c1ccc(-c2ccc(C(=O)O)c(Cl)c2)o1 was read as HePTP inhibitor 102*.
For CCOC(=O)N1CCN(C(=O)CSc2cc(C)nc3c(-c4ccccc4OC)c(C)nn23)CC1 the results were BAP1 inh inactive, FXIa inh mix 4, Cathepsin G inh 0, C1s block -4, HePTP inhibitor -6 and FXIIa inh mix 0.
O=C(Nc1nc(-c2ccccc2)cs1)c1cc2ccccc2oc1=O was read as HePTP inhibitor -15.
CN1C(=O)/C(=C/c2ccc(-c3ccc(C(=O)O)cc3)o2)SC1=S was read as HePTP inhibitor 20.
Screening Cc1ccc(S(=O)(=O)N2CCSC2c2ccc(Br)cc2)cc1[N+](=O)[O-] (stereo not drawn) returned HePTP inhibitor 12.
Screening COc1ccc(Cl)cc1NC(=O)CCN1CCN(c2ccccc2C)CC1 returned BAP1 inh inactive, FXIa inh mix 5, Cathepsin G inh 11, C1s block 67*, HePTP inhibitor 6 and FXIIa inh mix -13.
O=C(Nc1ccc(-c2nc3ccccc3s2)c(O)c1)c1ccc2c(c1)OCCO2 was read as HePTP inhibitor 68*.
C=CCOc1c(Br)cc(/C=C/C(=O)O)cc1OC was read as HePTP inhibitor -10.
CN(C)Cc1c(O)ccc2c1c(-c1ccccc1)nn2-c1ccccc1 was read as HePTP inhibitor -4.
`O=C1Nc2ccc(I)cc2/C1=C/c1cc(Br)c(O)c(Br)c1` gave BAP1 inh active.
For COc1cc(/C=C2/C(=O)N(c3ccc(Cl)c(C(=O)O)c3)N=C2C)ccc1Oc1nc2c(c(=O)n(C)c(=O)n2C)n1C the results were HePTP inhibitor 6.
`CC(C)(C)N1C(=O)c2ccc(C(=O)Nc3ccc(I)cc3C(=O)O)cc2C1=O` gave HePTP inhibitor 18.
O=C(Nc1ccc(O)c(-c2nc3ccccc3s2)c1)c1ccc2c(c1)OCCO2 was read as HePTP inhibitor -12.
O=C(Nc1ccccc1)c1ccc(-c2ccccc2)cc1 was read as HePTP inhibitor 1.
Screening COc1ccccc1C(O)C(F)(F)F (stereo not drawn) returned HePTP inhibitor 7.
Screening O=C(CN1C(=O)/C(=C/c2ccccc2)SC1=S)Nc1cccc(C(=O)O)c1 returned HePTP inhibitor 52*.
CN(C)C1(c2cccs2)CS(=O)(=O)C1 was read as HePTP inhibitor 102*.
Screening COc1ccc(/C=N/OCC(=O)N=Nc2c(O)n(CN(C)C)c3ccc(Br)cc23)cc1 returned HePTP inhibitor 104*.
For CC1=NN(c2ccccc2)C(=O)/C1=C/c1ccc(OS(=O)(=O)c2ccccc2[N+](=O)[O-])cc1 the results were HePTP inhibitor -8.
